# In the library only some 21% were active in any assay of this set; here they are far more common.
# HCV inhibitor: HCV inhibition; Potency, µM (titrated, usually from 41.8 µM), usual class: inhibitors; Huh7.5.1 HCVcc-Cre infection, luciferase reporter, 44 h; hit rate 3.4% among 340,000
#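 Antiviral activity was scored by luciferase reporter output from cells infected with HCVcc-Cre (~0.5 moi) in presence of compound, 44 h infection period, cells seeded 1,000/well 4 h prior.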
# Shiga toxin inh: blocks Shiga toxin action in Vero cells; Vero cells, Shiga toxin protein synthesis inhibition reporter; hit rate 9.2% among 290,000; inhibition, % at 38.7 µM; in the data active = inhibition mostly above about 28%, no sharp cut-off; inactive = mostly below about 43%
# HCMV antiviral: inhibitors of human cytomegalovirus | HFF cells, HCMV-luciferase reporter, 72 h; hits give low values | activity change, negative = inhibition, % at 57.5 µM | hit rate 4.5% among 410,000; in the data active = activity change below about -60%; inconclusive = no clear call, values can overlap the other calls; inactive = above about -39%
#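 Human foreskin fibroblasts infected with luciferase-reporter HCMV at MOI 1 PFU/cell, compounds at two doses. Luciferase measured 72 h post infection; normalized to buffer-only basal and Salinomycin (10uM) controls.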
# Cycloheximide cs: affects cycloheximide protein synthesis inhibition readout, counter-screen. max response, %. hit rate 12% among 300,000. cell reporter, cycloheximide protein synthesis inhibition counterscreen; in the data active = max response mostly above about 13%, no sharp cut-off; inactive = mostly below about 14%; also: read at 38.3 µM for the half of the compounds with a filed dose
# Pf growth 96h: P. falciparum growth inhibition at 96 hours. P. falciparum luciferase reporter growth, 96 h. Potency, µM (series often up to 28.7 µM), actives largely listed as inhibitors. hit rate 6.9% among 320,000. AID 504834
#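 Parasite growth measured via integrated firefly luciferase reporter in P. falciparum. Infected erythrocytes at 2% hematocrit, 0.05% parasitemia final were treated 96 hours at 37 C under 5% CO2, and luminescence was read.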
# Pf growth 48h: P. falciparum growth inhibition at 48 hours (one generation). Potency, µM (highest dose often 28.7 µM), actives largely listed as inhibitors. P. falciparum luciferase growth in erythrocytes, 48 h. AID 504832. hit rate 5.9% among 310,000
#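 A one-generation exposure of luciferase-tagged malaria parasites in RPMI 1640/Albumax erythrocyte culture, 37 C and 5% CO2. Inhibition is inferred from decreased luminescence after adding detection reagent.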
# A number is an active result; – = inactive; ? = inconclusive; · = no result given; [ ] = another dose, or the depositor's remark. Unless noted, calls follow the shape of the dose curve; as a rule, active = well fitted inhibition curve with a large enough effect; inconclusive = small, poorly fitted or top-dose-only effect, or another doubt; inactive = no such curve, though single readings can be large or run the other way.
SMILES,HCV inhibitor,Shiga toxin inh,HCMV antiviral,Cycloheximide cs,Pf growth 96h,Pf growth 48h
COC(=O)Cn1c(=NC(=O)c2ccc(S(=O)(=O)N3CCOCC3)cc2)sc2cc(S(N)(=O)=O)ccc21,·,–,–,–,?,?
O=C(O)P(=O)(O)O,·,·,·,·,?,–
Cc1c(C(=O)N2CCOCC2)c(S(=O)(=O)Nc2ccc(C(C)C)cc2)c(C)n1C,–,–,–,–,10µM,–
c1ccc(-c2nc(-c3nccc4ccccc34)oc2-c2ccccc2)cc1,?,74.2,–,46.1,–,–
CCC1c2ccc(C)n2CCN1C(=O)Nc1ccccc1C(=O)OC (centres undefined),–,–,–,–,–,5.2µM
Cc1ccccc1Cc1c(C)nc2c(C(=O)N3CCN(Cc4ccc5c(c4)OCO5)CC3)cnn2c1C,14µM,·,?,·,·,·
CCOC(=O)c1c(-c2ccccc2)oc2ccc(O)c(CN3CCOCC3)c12,?,–,–,–,·,?
CC(C)(C)C(=O)Nc1ccc(-c2cn3ccsc3n2)cc1,–,–,–,–,–,–
CCCN(CCC)C(=O)c1cc(-c2ccc3c(c2)OCO3)nc2ccccc12,?,–,·,–,1.65µM,·
CCN(CC)C(=O)Oc1ccc2cc(Br)ccc2c1,–,123,–,28,–,–
O=C(Nc1cc(Cl)cc2c1-c1ccc(Cl)cc1C2O)C(Cl)Cl (centres undefined),11.2µM,·,–,·,·,·
CC(C)Oc1ccc(C(=O)NC2CCCCC2)cc1,–,–,–,46.8,·,–
CCOc1cc(C(=O)NN=C2CCCC2)cc(OCC)c1OCC,–,–,-76,–,?,–
FC(F)(F)c1cnc(NNC(=S)Nc2ccccc2Cl)c(Cl)c1,?,–,-100,–,?,?
Cc1cc(C)cc(NC(=O)CCCn2nc(C)c3c(C)n(-c4ccccc4)nc3c2=O)c1,–,–,–,–,13µM,–
Cc1ccc(NC(=O)CN(Cc2ccco2)Cc2ccccc2O)cc1C,?,59,-64,26,?,?
COc1cccc(-c2cccc(NC(=O)C3CCN(Cc4ccc(C)o4)CC3)c2)c1,–,–,–,–,–,–
O=C(NCC1CCCO1)c1cccc(Oc2ccccc2)c1 (centres undefined),–,53,–,33,–,–
c1ccc2c(-c3nc4ccccc4[nH]3)cccc2c1,·,·,–,·,·,·
Cn1nc(C(F)(F)F)c(-c2cccc(C(F)(F)F)c2)c1NC(=O)Nc1ccc(F)cc1,?,–,–,–,1.3µM,0.93µM
CC(C)Cn1nnc2c(=O)oc3ccccc3c21,–,–,–,–,–,–
O=C(Cn1ncc2c(=O)oc3ccccc3c21)NCCC1=CCCCC1,–,–,–,–,9.28µM,–
CC1CCN(C(=O)COc2ncnc3ccccc23)CC1,–,37.3,–,–,–,–
CNC(=O)C1(C(F)(F)F)C/C(=C/CCO)CCCO1 (centres undefined),·,–,·,–,·,·
COc1ccc(-n2c(CCC(=O)O)ccc2-c2ccccc2)cc1,–,–,–,–,–,–
SMILES,HCV inhibitor,Shiga toxin inh,HCMV antiviral,Cycloheximide cs,Pf growth 96h,Pf growth 48h
Cc1ccc(C)c(NC(=O)c2ccccc2NS(=O)(=O)c2cc([N+](=O)[O-])ccc2C)c1,8.9µM,–,-87,–,–,?
CCc1ccc(CNc2ncnc3c2nc2n3CCCC2)cc1,·,·,–,·,·,·
O=C(O)CCCN1C(=O)/C(=C/c2ccncc2)SC1=S,?,–,-61,–,–,?
Cn1c(=O)oc2cc(S(=O)(=O)N3CCC(C(=O)N4CC=C(c5ccccc5)CC4)CC3)ccc21,–,–,-73,–,?,·
COc1ccccc1NS(=O)(=O)c1cccc(NC(=O)c2nn(C)c(=O)c3ccccc23)c1,?,·,–,·,10µM,?
O=C(N/N=C/c1cccc(Oc2ccccc2)c1)c1cccc(O)c1,–,57.8,–,34.8,?,–
Cc1cnc(N=Nc2ccccc2)[nH]1,–,·,–,·,·,·
Cc1cc(NC(=O)CNCC(c2ccccc2)N(C)C)c([N+](=O)[O-])cc1C (centres undefined),–,–,–,–,–,–
CN=C1S/C(=C\c2ccc(Cl)cc2)C(=O)N1C,11µM,–,–,–,–,–
NC(=O)c1ccccc1NC(=O)CN1CCCCCC1,–,–,–,–,?,–
Cc1ccc(NC(=O)Cn2cnc3sc(C(=O)NCCN(C)C)c(C)c3c2=O)cc1Cl,10µM,–,·,–,12µM,?
COc1ccc(NC(=O)CC2C(=O)N(CCc3ccccc3)C(=S)N2Cc2cccnc2)cc1 (centres undefined),?,–,–,–,13µM,12µM
O=C(CCCn1c(=O)c2cccn2c2ccccc21)NCCc1ccc(Cl)cc1,·,·,–,·,·,·
Cc1cc(C)n(CCN(C)C(=O)CCc2nnc(CCC3CCCCC3)o2)n1,–,91,–,38,–,–
O=C(N/N=C/c1ccccc1)c1ccc(OCc2ccccc2)cc1,–,–,–,–,–,–
Cc1ccc(NC(=O)N2CCN3CCCCC3C2)cc1F (centres undefined),·,·,–,·,·,·
O=C(CN1CCN(c2ccccc2O)CC1)Nc1ccc(S(=O)(=O)N2CCCCCC2)cc1,?,·,–,·,10µM,?
Cc1cccc(CSc2cn(CC(=O)N3CCCC3)c3ccccc23)c1,·,·,–,·,·,·
Cc1ccc(C)c(OCCCCCn2ccnc2)c1,?,–,–,–,11.7µM,14.7µM
Cc1cccc(CN2CCc3c([nH]c4ccccc34)C2CC(C)C)n1 (centres undefined),?,–,–,–,10µM,9.3µM
Cc1ccn2c(NC3CCCCC3)c(-c3cccc(SC4CCCCC4)c3)nc2c1,?,·,–,·,·,·
Cc1ccc2nc(-c3ccc(C#N)cc3)c(Cc3cccc(F)c3)n2c1,·,·,–,·,·,·
CCc1c(C)nc(Nc2nc(C)c3cc(OC)ccc3n2)[nH]c1=O,?,–,–,–,–[5.75 µM],?
O=S(=O)(Nc1ccccc1)c1ccc(-c2cnc(C3CC3)o2)cc1,?,–,–,–,?,–
Cc1cc(C)c(S(=O)(=O)N2CCCC2=O)cc1N(C)S(C)(=O)=O,–,–,–,–,–,–
SMILES,HCV inhibitor,Shiga toxin inh,HCMV antiviral,Cycloheximide cs,Pf growth 96h,Pf growth 48h
O=C(CN1CCN(c2ccccn2)CC1)Nc1cc(C(F)(F)F)ccc1Cl,?,–,–,–,·,9.3µM
N#Cc1cccc(S(=O)(=O)N2CCN(c3ccnc4cc(Cl)ccc34)CC2)c1,?,–,?,–,2.3µM,13µM
COc1ccccc1CNc1nc(NCc2ccccc2SC)c2sccc2n1,·,·,-77.4,·,·,·
COc1cccc(CN2CCN(C(=O)c3cc(-c4cccnc4)nc4ccc(C)cc34)CC2)c1,–,–,–,–,?,9.3µM
CCn1cc(/C=N/NC(=O)c2ccc3c(c2)OCO3)c(C)n1,–,–,–,16,·,–
O=C(CNC(=O)c1ccccc1)N/N=C/c1cccs1,–,–,?,–,?,–

# High-throughput results as filed in PubChem.
